Source: PubChem BioAssay
Most compounds without a hit are left out; they make up all but 0.84% or so of the library.
SRC3 TRFRET art = TR-FRET detection interference compounds, artefact control for PPARgamma SRC-3 recruitment agonists, biochemical, TR-FRET ratio; hit rate 0.39% among 99,000; TR-FRET ratio at 8 µM; TR-FRET artefact counter-screen, PPARgamma/SRC-3 format; active compounds read high; AID 1048, 2008
PPARg SRC1 recr = PPARgamma agonists recruiting SRC-1 coactivator, primary screen, biochemical; Peroxisome proliferator-activated receptor gamma (Homo sapiens), P37231; PPARgamma-SRC-1 coactivator recruitment biochemical assay; activation, % at 8 µM; hit rate 0.41% among 200,000; AID 631, 2007; in the data active = activation above about 19%
Target sequence (P37231 whole entry, looked up): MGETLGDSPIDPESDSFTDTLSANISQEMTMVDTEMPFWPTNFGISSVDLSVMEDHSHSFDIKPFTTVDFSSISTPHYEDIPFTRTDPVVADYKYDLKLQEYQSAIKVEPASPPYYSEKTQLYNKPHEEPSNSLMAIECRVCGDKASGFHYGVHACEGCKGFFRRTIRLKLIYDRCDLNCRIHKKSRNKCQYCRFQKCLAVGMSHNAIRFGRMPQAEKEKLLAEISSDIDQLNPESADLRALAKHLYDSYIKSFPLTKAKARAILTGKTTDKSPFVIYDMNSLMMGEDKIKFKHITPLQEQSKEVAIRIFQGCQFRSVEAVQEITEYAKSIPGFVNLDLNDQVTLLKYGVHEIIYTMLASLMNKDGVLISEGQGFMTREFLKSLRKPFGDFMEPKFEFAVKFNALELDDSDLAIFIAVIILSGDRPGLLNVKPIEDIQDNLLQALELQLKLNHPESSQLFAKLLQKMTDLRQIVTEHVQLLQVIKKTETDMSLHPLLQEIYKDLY
TR-FRET SRC-2 ct = TR-FRET signal artefacts, primary screen, artefact control for PPARgamma SRC-2 agonist project, biochemical; TR-FRET artefact counter-screen; active compounds read high; AID 1049, 2008; hit rate 0.4% among 200,000; TR-FRET ratio at 8 µM
PPARg SRC2 recr = agonists of PPARg-SRC-2 recruitment, primary screen, biochemical, HTS; activation, % at 8 µM; hit rate 0.34% among 200,000; Peroxisome proliferator-activated receptor gamma (Homo sapiens), P37231; PPARgamma LBD-SRC-2 recruitment; in the data active = activation above about 22%
PPARg SRC3 recr = PPARgamma agonists recruiting SRC-3 coactivator, primary screen, biochemical. activation, % at 8 µM. biochemical PPARgamma/SRC-3 coactivator recruitment assay. Peroxisome proliferator-activated receptor gamma (Homo sapiens), P37231. AID 731, 2007. hit rate 0.26% among 200,000; in the data active = activation above about 23%
SRC1 TRFRET art = TR-FRET detection interference compounds, primary screen, artefact control for PPARgamma SRC-1 recruitment agonists, biochemical, TR-FRET emission ratio | TR-FRET detection artefact counter-screen; active compounds read high | TR-FRET ratio at 8 µM | hit rate 0.34% among 99,000 | AID 1051, 2008; in the data active = TR-FRET ratio above about 2300
PPARg SRC2 conf = agonists of PPARgamma SRC-2 coactivator recruitment, confirmation, biochemical, HTS | hit rate 52% among 790 | biochemical SRC-2 recruitment by PPARgamma | activation, % at 8 µM | AID 1297, 2008 | shares compounds with PPARg SRC3 recr; in the data active = activation above about 22%
PPARg SRC1 conf = PPARgamma agonists recruiting SRC-1 coactivator, confirmation, biochemical; shares compounds with PPARg SRC3 recr; activation, % at 8 µM; PPARgamma–SRC-1 coactivator recruitment biochemical assay; AID 1300, 2008; hit rate 43% among 790; in the data active = activation above about 20%
PPARg SRC3 ag = PPARgamma-driven SRC-3 coactivator recruitment agonists, confirmation, biochemical | biochemical PPARgamma-SRC-3 coactivator recruitment, agonist mode | hit rate 29% among 790 | activation, % at 8 µM | shares compounds with PPARg SRC3 recr; in the data active = activation above about 24%
A number is an active result; 0 = inactive; - = no result given. Rule as the data show it, unless noted: active = TR-FRET ratio above about 2000; inactive = the rest.

SMILES	SRC3 TRFRET art	PPARg SRC1 recr	TR-FRET SRC-2 ct	PPARg SRC2 recr	PPARg SRC3 recr	SRC1 TRFRET art	PPARg SRC2 conf	PPARg SRC1 conf	PPARg SRC3 ag
CCn1c(=O)cc(SCC(=O)NCCCN2CCN(c3ccccc3F)CC2)c2ccccc21	-	64.6	3692	78.5	96.2	-	41.9	27.3	28.5
Cc1ccc(-c2csc(N/N=C/c3ccco3)n2)cc1	-	0	0	0	0	-	-	-	-
CSc1nc2sc3c(c2c2nnnn12)CCCC3	-	45	2081	0	70	-	50	39	26
O=Cc1c[nH]c2ccc(S(=O)(=O)N3CCOCC3)cc12	0	0	0	0	0	0	-	-	-
O=C1c2ccccc2C(=O)N1Cc1ccc2c(c1)OCO2	-	0	0	0	0	-	-	-	-
Cn1c(=O)cc(SCC(=O)N2CCN(Cc3ccc4c(c3)OCO4)CC2)c2ccccc21	-	50	2161	33	72	-	25	0	0
c1ccc(-c2nc3ccccc3s2)nc1	-	0	0	0	0	-	-	-	-
Cc1nc2scc(-c3ccccc3)c2c(=O)n1N=C1C=CC(=O)C=C1	0	39	0	26	35	0	39	38	31
Cc1cc(C2C(C#N)=C(N)Oc3n[nH]c(C)c32)c(C)s1 (stereo unspecified)	-	0	0	0	0	-	-	-	-
Cn1c(=O)cc(SCC(=O)N2CCCC2)c2ccc(Cl)cc21	-	71.6	3299	87.2	86.8	-	42.2	29.1	30.3
CN1CCN(C(=O)CSc2cc(=O)n(C)c3ccccc23)CC1	2760	34.5	2614	38.3	0	2594	29.0	0	0
CNC(=S)N1N=C(c2ccc(C)cc2)CC1c1ccc(Cl)cc1 (stereo unspecified)	-	0	2072	23	0	-	0	0	0
COc1ccccc1OCCC(=O)OCC(=O)NC(C)c1ccccc1 (stereo unspecified)	0	0	0	0	0	0	-	-	-
O=C(COc1ccc2ccccc2c1)NCCNC(=O)COc1ccc2ccccc2c1	-	38	2532	39	47	-	52	48	34
CCc1cc2c(=O)c(-c3nc(C)cs3)c(CCCC(=O)O)oc2cc1O	0	0	0	0	0	0	-	-	-
CCCNC(=S)N1CCC(C(=O)c2ccc(OC)cc2)CC1	0	0	0	0	0	0	-	-	-
COc1ccccc1-c1c(C#N)c(N)nc2c1CCc1ccccc1-2	0	0	0	0	0	0	-	-	-
Cc1[nH]nc2c1C(c1ccsc1C)C(C#N)=C(N)O2 (stereo unspecified)	-	0	0	0	0	-	-	-	-
CCOC(=O)CSc1c(-c2cccs2)[nH]c2ccccc12	0	0	0	25	0	0	32	23	0
Cn1c(=O)cc(SCC(=O)NCCCN2CCOCC2)c2ccccc21	-	30	2011	28	46	-	0	0	0
CCOC(=O)c1sc2nc(CC(=O)OC)nc(NCc3ccco3)c2c1C	-	0	0	0	0	-	-	-	-
O=c1c2cccnc2[nH]c(=S)n1Cc1ccccc1	0	0	0	0	0	0	-	-	-
CC(C)Cc1c2c([nH]c(=S)c1C#N)CCCC2	0	0	0	0	0	0	-	-	-
COc1ccccc1N1CCN(C(=O)CCCn2nc(C)c([N+](=O)[O-])c2C)CC1	0	0	0	0	0	0	-	-	-
COc1ccc(-c2csc3[nH]c(=S)n(-c4ccccc4)c(=O)c23)cc1OC	2099	0	2183	25	0	2467	0	0	0
SMILES	SRC3 TRFRET art	PPARg SRC1 recr	TR-FRET SRC-2 ct	PPARg SRC2 recr	PPARg SRC3 recr	SRC1 TRFRET art	PPARg SRC2 conf	PPARg SRC1 conf	PPARg SRC3 ag
CCOC(=O)CCC(NC(=O)c1ccc(NCN2C(=O)c3ccccc3C2=O)cc1)C(=O)OCC (stereo unspecified)	-	29	0	0	0	-	0	28	0
CC(C)C(Sc1nc(-c2ccccc2)cc(-c2ccccc2)c1C#N)C(=O)O (stereo unspecified)	0	0	0	0	0	0	-	-	-
Cc1ccc(-c2n[nH]c(=S)n2-c2ccccc2)cc1	-	0	0	0	0	-	-	-	-
COCCNc1nc2ccccc2nc1NS(=O)(=O)c1ccc(C)cc1C	-	0	2002	23	0	-	24	0	0
NC(=O)c1sc2nc(-c3ccco3)ccc2c1N	-	0	0	0	30	-	0	0	0
CCOC(=O)c1sc2ncnc(NCc3ccco3)c2c1C	-	0	0	22.8	30.0	-	0	0	0
O=C(NCCCCNC(=O)c1ccc(Cl)s1)c1ccc(Cl)s1	-	0	0	0	0	-	-	-	-
O=c1c2oc3ccccc3c2[nH]c(=S)n1-c1ccc(F)cc1	2296	0	2177	26	0	2641	0	0	0
COCCNC(=O)CSc1cc(=O)n(C)c2cc(Cl)ccc12	2886	62.1	2945	27.6	39.9	3701	38.6	25.5	26.9
Cc1ccc(CSC2=Nc3ccccc3C3=NC(=O)CN23)cc1	0	0	0	0	0	0	-	-	-
CC1=C(C(=O)OCCc2ccccc2)C(c2ccsc2)NC(=O)N1C (stereo unspecified)	0	0	0	0	0	0	-	-	-
O=C(COc1ccc2ccccc2c1Br)NNC(=O)Nc1ccccc1	-	21	2408	28	26	-	0	0	0
CS(=O)(=O)Nc1ccc(-c2n[nH]c(=S)n2-c2ccccc2)cc1	-	19	0	0	0	-	0	0	0
CCCCN(CC)C(=O)CSc1cc(=O)n(C)c2ccccc12	-	55	2446	51	74	-	32	20	0
COc1cccc(OC)c1C(=O)Nc1nnc(-c2cccs2)s1	2204	30.8	0	28.4	0	2546	27.2	21.5	0
CCN(CC)CC(O)CN1C(=O)NC(C)(C)C1=O (stereo unspecified)	0	0	0	0	0	0	-	-	-
CN(C)/C=C/C(=O)c1ccccc1OCc1cnc(Cl)s1	0	0	0	0	0	0	-	-	-
Cc1cccc(CSc2nc3c(c(-c4cccs4)c2C#N)CN(C)CC3)c1	0	0	0	0	0	0	-	-	-
COc1ccc(N=Cc2sc(O)c3ccccc23)cc1	-	22.3	0	28.1	26.3	-	0	0	0
CC(C)CC(=O)OCc1cn(-c2ccccc2)nn1	-	0	0	0	0	-	-	-	-
Fc1ccc(-c2nnsc2Sc2ccccn2)cc1	6319	0	3478	145	58	0	34	35	0
CCn1c(=O)cc(SCC(=O)N2CCN(c3ccccc3OC)CC2)c2ccccc21	-	71.7	2834	67.6	85.2	-	53.1	37.1	34.4
O=C(NC1CCCCC1)C1CC=CCC1C(=O)OCC(Cl)=C(Cl)Cl (stereo unspecified)	-	0	0	0	0	-	-	-	-
